Out of some 1,500 compounds screened, about 460 (31%) were called active. About 1% were inconclusive and are not listed. A selection follows. Potency and affinity values are given separately. Values without a mark were called inactive.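 Rule for the calls: active = curve reaches 40% activation over neutral controls at an AC40 no higher than the top valid tested concentration; inconclusive = no clear call, values can overlap the other calls; inactive = signal moving opposite to the expected increase, and the rest.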
Assay: GLuc-reported insulin release enhancers, glucose-stimulated beta cells – cell-based, INS-1E, Gaussia luciferase, luminescence, cherry-pick, set 2, dose response (AID 977607);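 note: 0% = median of the plate neutral control wells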
Details: INS-1E GLuc insulin secretion reporter, 2-3 h, hits give high values; at 35 µM, 100% = signal doubled over neutral wells unless noted

SMILES	max activation
O=C(O)CCCC(=O)N1CCN(c2nc(-c3ccccc3)c3ccccc3n2)CC1	16.9% [at 0.42 µM, 100% = signal doubled over neutral wells]
O=C(Nc1ccccc1N1CCOCC1)C1=NN(c2ccccc2)C(=O)CC1	16.2%
CS(=O)(=O)N1CCN(c2ccccc2NC(=O)c2ccco2)CC1	22.3%
CC1(C(=O)NCC2CCCCC2)CCN1CCc1ccccc1 (stereo unspecified)	-18.8% [at 0.0016 µM, 100% = signal doubled over neutral wells]
CC(C)(C)OC(=O)N1CCCN(C(=O)c2ccc(Cl)cc2)CC1	-21.4% [at 0.135 µM, 100% = signal doubled over neutral wells]
CN1CCN(C(=O)c2cccc(-c3cnc4cnc(-c5ccccc5Oc5ccccc5)cn34)c2)CC1	-43%
N#CN=CN1CC=C(c2ccc(Cl)cc2)CC1	30.6% [at 3.8 µM, 100% = signal doubled over neutral wells]
CC1=NN(C(N)=S)C(=O)C1N=Nc1ccccc1C (stereo unspecified)	-15.4%
Cc1cc(C)n(-c2nc(NCCN(C)C)c3c4c(sc3n2)CCCC4)n1	22.9%
O=C(Cn1[nH]c(=O)c2ccccc2c1=O)OCC(=O)c1ccc(F)cc1	-10.7% [at 0.046 µM, 100% = signal doubled over neutral wells]
CC(=O)Nc1nc(CC(C)C)cc(-c2ccco2)c1C#N	-15.6% [at 0.135 µM, 100% = signal doubled over neutral wells]
CCOC(=O)c1sc2ncn(/N=C/c3cccnc3)c(=O)c2c1C	-22.4% [at 0.0016 µM, 100% = signal doubled over neutral wells]
Cc1cccc(C)c1NC(=O)NC1CCc2ccccc21 (stereo unspecified)	-27.2%
Cc1noc(C)c1NC(=O)N(C)C[C@H]1Oc2c(NC(=O)C3CCCCC3)cccc2C(=O)N([C@H](C)CO)C[C@@H]1C	-26.4% [at 0.015 µM, 100% = signal doubled over neutral wells]
COc1ccc(C(=O)c2cnc[nH]2)cc1OC	-12% [at 0.015 µM, 100% = signal doubled over neutral wells]
CCC(c1nnnn1-c1ccc2c(c1)OCCO2)N1CCc2ccccc2C1 (stereo unspecified)	36.8% [at 1.2 µM, 100% = signal doubled over neutral wells]
COc1ccc(N2CC(NS(=O)(=O)c3cccs3)CC2=O)cc1OC (stereo unspecified)	-12.7% [at 11 µM, 100% = signal doubled over neutral wells]
COc1ccc(-c2nc(CCNC(=O)c3ccco3)cs2)cc1OC	53% [at 0.015 µM, 100% = signal doubled over neutral wells]
COc1ccc(C2=NN(C(=O)c3ccco3)C(c3ccco3)C2)cc1OC (stereo unspecified)	9.84% [at 0.42 µM, 100% = signal doubled over neutral wells]

SMILES	max activation
COc1ccc2c(c1)[C@@]1(OCCC=C[C@H]1C)C(=O)N2CC1CC1	15.8% [at 11 µM, 100% = signal doubled over neutral wells]
O=C(NNC(=O)c1cc2cc3ccccc3nc2s1)c1cccc(C(F)(F)F)c1	-20.1% [at 0.015 µM, 100% = signal doubled over neutral wells]
CC(C)Cc1nc2oc3c(NCc4cccnc4)ncnc3c2c2c1CCC2	30.3% [at 0.42 µM, 100% = signal doubled over neutral wells]
CCc1ccc2c(c1)cc(CN(Cc1ccco1)C(C)=O)c1nnnn12	-18.4% [at 0.005 µM, 100% = signal doubled over neutral wells]
O=C(Nc1nccs1)c1cc(N2CCOCC2)nc2ccccc12	-23.7%
COc1ccc(-c2nc(N3CCC(C)CC3)[nH]c(=O)c2C#N)cc1	28.1% [at 11 µM, 100% = signal doubled over neutral wells]
COc1cccc(-n2c(=O)n(Cc3ccccc3)c(=O)c3[nH]cnc32)c1C	14.5%
COc1ccc(C)c(-n2c(=O)n(Cc3ccccc3)c(=O)c3[nH]cnc32)c1	38.9% [at 0.42 µM, 100% = signal doubled over neutral wells]
CCc1nc2c(OCc3ccccc3C)cccn2c1N(C)C(=O)c1ccco1	-25.5%
C=CCNC(=S)Nc1ccc2cn[nH]c2c1	-18.8% [at 0.0016 µM, 100% = signal doubled over neutral wells]
O=C(Nc1ccnn1C1CCN(C2CCC2)CC1)c1ccccc1Cl	-5.42%
COc1ccc(N2C(=O)CC(Sc3nc(C)cc(C)c3C#N)C2=O)cc1 (stereo unspecified)	-11.1% [at 11 µM, 100% = signal doubled over neutral wells]
CCNc1nc(NCC)nc(Nn2cnnc2)n1	-14.4% [at 0.42 µM, 100% = signal doubled over neutral wells]
CC(C)Cn1nc(-c2ccccc2)c2ccccc2c1=O	-16.6% [at 0.0016 µM, 100% = signal doubled over neutral wells]
Cc1ccc(-c2[nH]nc3c2C(c2cccnc2)C(C#N)=C(N)O3)cc1 (stereo unspecified)	36.3% [at 0.0016 µM, 100% = signal doubled over neutral wells]
COCCNc1nc(Oc2ccc(C(N)=O)cc2)c2sccc2n1	-20.7% [at 0.0016 µM, 100% = signal doubled over neutral wells]
COCCNc1nc(NCCCN(C)C)c2sccc2n1	-23.1%
CCCN1Cc2cccc(C(=O)NCc3ccccc3)c2C1=O	-24.8% [at 0.046 µM, 100% = signal doubled over neutral wells]
Cc1ccc2c(c1)CCCN2C(=O)c1ccc2c(c1)OCO2	-14.4% [at 0.0016 µM, 100% = signal doubled over neutral wells]

SMILES	max activation
CCOc1ccc(CCNC(=O)COc2cccc(-n3cnnn3)c2)cc1OCC	-22.6% [at 0.005 µM, 100% = signal doubled over neutral wells]
CCOc1ccc(CCNC(=O)COC(=O)c2cccnc2SC)cc1OCC	-22.4% [at 0.0016 µM, 100% = signal doubled over neutral wells]
COc1ccccc1Nc1c2c(nc3ccc(N)cc13)CCCC2	-15.8% [at 0.135 µM, 100% = signal doubled over neutral wells]
CCc1nc2n[nH]c(N)c2c2c1CCCC2	65.3%
CCc1cc(=O)oc2c(CNCc3ccc(OC)cc3OC)c(O)c(Cl)cc12	20.4%
COCCNC(=O)c1cc2c(c(-c3cccc(C#Cc4ccc(OC)c(OC)c4)c3)n1)[C@H](CCO)N(S(=O)C(C)(C)C)C2 (stereo partly specified)	8.82% [at 11 µM, 100% = signal doubled over neutral wells]
CC(C)(C)c1ccc(S(=O)(=O)N2CC(C(=O)O)Oc3ccc(Cl)cc32)cc1 (stereo unspecified)	-11.3% [at 0.015 µM, 100% = signal doubled over neutral wells]
Cc1ccccc1C(=O)NC1CCSC1=O (stereo unspecified)	-21.5% [at 0.005 µM, 100% = signal doubled over neutral wells]
COc1ccc(C(=O)Nc2nnc(-c3cccs3)s2)cc1	-13.2% [at 0.135 µM, 100% = signal doubled over neutral wells]
CN(C)CCCN(C(=O)CCOc1ccccc1)c1nc2c(F)cccc2s1	-32.2% [at 11 µM, 100% = signal doubled over neutral wells]
OC1(C#Cc2c(-c3ccsc3)sc3ccccc23)CCCCC1	50.8%
Cc1cc(-c2ccccc2)n2nc(N)nc2n1	-24.8% [at 0.046 µM, 100% = signal doubled over neutral wells]
O=c1c2ccccc2nnn1Cc1ccccc1	-23.5% [at 0.42 µM, 100% = signal doubled over neutral wells]
Cc1ccc2nc(N3CCN(C(=O)CCCC(=O)O)CC3)nc(-c3ccccc3)c2c1	12.5% [at 11 µM, 100% = signal doubled over neutral wells]
COC(C)(C)c1cc(C(C)(C)C)nc(N)n1	-18.4% [at 0.005 µM, 100% = signal doubled over neutral wells]
COc1cccc(-n2c(=O)c3ccccc3n(CC(=O)NCC3CCCO3)c2=O)c1 (stereo unspecified)	-15.9% [at 0.015 µM, 100% = signal doubled over neutral wells]
O=C(COc1ccccc1)N(Cc1cccc(F)c1)C1CCS(=O)(=O)C1 (stereo unspecified)	-16.7% [at 3.8 µM, 100% = signal doubled over neutral wells]
CC(Oc1ccc2c3c(c(=O)oc2c1)CCCC3)C(=O)NCc1cccnc1 (stereo unspecified)	27.7% [at 0.42 µM, 100% = signal doubled over neutral wells]
